Test results taken from PubChem BioAssay (Tox21).
Values without a mark were called inactive. Calls of active or inactive are those of the source. Calls follow the shape of the dose curve; as a rule, active = well fitted curve in the direction sought with a large enough effect in the repeat runs; inconclusive = weak or mixed curves; inactive = flat fitted curve, though single readings scatter.

Experiment: qHTS assay to test for compound auto fluorescence at 590 nm (red) in HEK293 cell free culture (AID 720683)
Conditions: cell-free medium autofluorescence, Ex540/Em590 red; series mostly up to 91.3 µM; fluorescence, % of fluorescent control: at the top concentration
How it was run: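 Cell-free wells of DMEM with 10% FBS received compound, and intrinsic fluorescence was read at excitation/emission 540/590 nm. Values expressed as equivalence to Rose Bengal sodium.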
% is scaled to controls: 0 for no effect and ±100 for the full control effect.

Compound	fluorescence, % of fluorescent control	outcome
CC1CCc2c(N3CCC(O)CC3)c(F)cc3c(=O)c(C(=O)O)cn1c23 (stereo unspecified)	-0.226% [at 46 µM]	–
Cc1ccc(C(C)NC(=O)[C@@H](NC(=O)OC(C)C)C(C)C)cc1 (stereo partly specified)	0.151%	–
Cc1cc(C)c(C(=O)O)c(C)c1	0.0273%	–
CC1(C)[C@H]2CC[C@](C)(C2)[C@H]1O	-0.0251% [at 95.7 µM]	–
COS(=O)(=O)O	0.0487%	–
CC1c2ccccc2CN1NC(=O)c1ccc(Cl)c(S(N)(=O)=O)c1 (stereo unspecified)	0.408% [at 46 µM]	–
C=C(C)c1cccc(C(C)(C)N=C=O)c1	-0.134%	–
CC(C)=CCC[C@@](C)(O)[C@H]1CC=C(C)CC1	0.218% [at 46 µM]	–
CN(C)CCCCl	0.0535% [at 95.7 µM]	–
CCC(=O)c1c(O)cc(O)cc1O	0.104% [at 46 µM]	–
Nc1nc(-c2ccccc2)c(Br)c(=O)[nH]1	0.365% [at 46 µM]	–
O=C1c2ccccc2C(=O)c2cc(Cl)ccc21	-0.094% [at 3.72 µM]	–
CC(C)Nc1ccccc1	-0.346%	–
C[C@@H](O)C(=O)O	0.0097% [at 95.7 µM]	–
OC[C@@H](O)C(O)[C@@H](O)CO (stereo partly specified)	-0.0568% [at 95.7 µM]	–
O=C1CCCCO1	-0.305%	–
CCCCOC(=O)[C@H](C)O	0.0105%	–
Cn1c(=O)c2[nH]c(Br)nc2n(C)c1=O	0.189% [at 46 µM]	–
Cc1ccnc(N)c1	0.198%	–
Cc1cccc(Cl)c1	0.0152%	–
[O]=[Mo](=[O])=[O]	0.0845% [at 18.6 µM]	–
CC1=NN(c2ccc(S(=O)(=O)O)cc2)C(=O)C1	-0.0739%	–
CC(C)OC(=O)OCOP(=O)(CO[C@H](C)Cn1cnc2c(N)ncnc21)OCOC(=O)OC(C)C	–	inactive
C/C(CC(C)C)=N\O	-0.151%	–
C=CCCCC	-0.0853% [at 95.7 µM]	–
C=C(C)[C@@H]1CC=C(C)CC1	-0.436%	–
